Consider 69 molecules from PubChem BioAssay AID504941 (Broad Institute, 2011).

The structures appear in SMILES notation. Screen size: about 1,200 compounds; about 170 (14%) were called active. No rule for the calls is given here. These entries were drawn from the full list. Results with a measured potency or affinity are listed apart.

This experiment is described as follows: E. coli Tat export inhibitors, dose response, cherry-pick, set 2, plate reader (AID 504941). The conditions noted are these: E. coli Tat transport reporter; series mostly up to 38 µM.
In the case of `O=c1oc(-c2ccccc2)nc2sc3c(c12)CCCC3`, the result was inactive.
The result for `O=C(O)CCCc1nc(-c2ccc(Cl)cc2)no1` reads “inactive”; that for `COc1ccc(OCc2nnc(SCC(=O)N3C(C)CCCC3C)o2)cc1` (centres undefined), “inactive”.
The result for `c1ccc(C2NCCc3ccccc32)cc1` (centres undefined) reads “inactive”; that for `Nc1nnc(-c2cn(-c3ccccc3)nc2-c2ccc(Cl)cc2)o1`, “inactive”; that for `CSc1ncccc1C(=O)OCC(=O)N(C)c1c(N)n(Cc2ccccc2)c(=O)[nH]c1=O`, “inactive”.
The result for `O=C(COC(=O)C12CC3CC(CC(Br)(C3)C1)C2)Nc1cccnc1Cl` reads “inactive”; that for `O=C(OCC(=O)N1CCCC1=O)c1cccc(S(=O)(=O)N2CCOCC2)c1`, “inactive”.
Consider `COc1ccc(NC(=O)CC2(CC(=O)O)CCCC2)cn1`, for which the result was inactive.
For the molecule `O=C(Nc1nc2c(s1)CCCC2)c1cccc(S(=O)(=O)N2CCCc3ccccc32)c1`, the call was inactive.
Consider `O=C(CCSc1ccccc1)NCC1CCCO1` (centres undefined), for which the molecule was classed as inactive.
The result for `CN(C(=O)c1cc2sccc2n1C)C1CCCCC1` reads “inactive”.
The result for `O=C(C1CCCO1)N1CCN(c2c3c(nc4cc(-c5ccc(F)cc5)nn24)CCC3)CC1` (centres undefined) reads “inactive”.
The result for `CCOc1ccc(Br)cc1CNCCN1CCOCC1` reads “inactive”.
In the case of `O=C(c1ccc2nc[nH]c2c1)N1CCN(c2ncc(C(F)(F)F)cc2Cl)CC1`, the molecule was called inactive.
The result for `Cn1c(SCC(=O)NCc2cccs2)nnc1-c1ccc(S(=O)(=O)N2CCCC2)cc1` reads “inactive”; that for `CN(C)S(=O)(=O)c1cccc(NC(=O)C2CCN(S(=O)(=O)c3cccs3)CC2)c1`, “inactive”; that for `O=C(Cn1cc2c(n1)CCCCC2)N1CCc2ccccc2C1`, “inactive”.
Turning to `CC(/C=N/NC(=O)c1n[nH]c2c1CCC2)=C\c1ccccc1`, the result was inactive.
The result for `CCC(CO)NC(=O)c1cccc(S(=O)(=O)N2c3ccccc3CC2C)c1` (centres undefined) reads “inactive”; that for `CC(C)S(=O)(=O)C1=NSC2=NC(=O)/C(=C\c3ccc(-c4cccc(C(=O)O)c4)o3)C(=N)N21`, “inactive”; that for `O=C(Nc1cc(N2CCOCC2)ncn1)c1ccccc1`, “inactive”.
The result for `O=C(O)c1ccc(NC2=C(N3CCOCC3)C(=O)c3ccccc3C2=O)cc1` reads “inactive”.
The result for `O=C(COC(=O)Cn1cnc2ccccc2c1=O)NCC12CC3CC(CC(C3)C1)C2` reads “inactive”; that for `CC(=O)NC1=NN(C(C)=O)C2(S1)C(=O)N(C(C)C)c1ccc(C)cc12` (centres undefined), “inactive”.
In the case of `Cc1cc(-c2c(C)[nH]n(-c3ccc(Cl)cc3)c2=O)n(-c2ccc(Cl)cc2)n1`, the result was inactive.
The result for `COC(=O)COc1cc2ccccc2cc1C(=O)Nc1ccccc1` reads “inactive”.
The result for `O=[N+]([O-])c1cccc(COc2cccc(CN3CCCCC3)c2)c1` reads “inactive”.
For the molecule `CS(=O)(=O)N1CCN(C(=O)c2cccnc2)CC1`, the call was inactive.
The result for `CC1(C)CC(=O)C=C(NCCN2CCN(C(=O)Nc3ccccc3)CC2)C1` reads “inactive”; that for `CC(C)(C)NC(=O)C[C@H]1C[C@H](C(=O)N2CCOCC2)[C@@]2(CCC3CCCC3)c3[nH]c4cc(-c5ccco5)ccc4c3CCN2C1=O`, “inactive”.
The result for `O=C(NCc1cccc(Cl)c1)c1cnn2c1NC(c1ccco1)CC2C(F)(F)F` (centres undefined) reads “inactive”; that for `O=C(CSc1nc2ccccc2c(=O)[nH]1)N1CCN(c2ccccc2F)CC1`, “inactive”.
The result for `CC1Cc2cc(/C(O)=C3/C(=O)C(=O)N(Cc4ccco4)C3c3cccs3)ccc2O1` (centres undefined) reads “inactive”; that for `CC(C)c1ccc(OCC(=O)NC2=NCCS2)cc1`, “inactive”.
As for `O=C(CNc1ccc(Cl)cc1)c1ccc(Br)cc1`, the molecule was called inactive.
On to `CCCCOC(=O)C1=C(C)NC(=O)NC1c1ccc2c(c1)OCO2` (centres undefined), for which the result was inactive.
The result for `CCN1CCCC1CNC(=O)C(=O)NC(C)C` (centres undefined) reads “inactive”; that for `COc1cc(CNCc2ccccn2)ccc1OCc1c(Cl)cccc1Cl`, “inactive”.
The result for `Cc1c(NC(=O)Nc2ccccc2)cccc1[N+](=O)[O-]` reads “inactive”; that for `CC1CN(S(=O)(=O)c2ccc(C(=O)Nc3ccccc3F)cc2)CC(C)O1` (centres undefined), “inactive”.
Take `Clc1ccc(C2[C@H]3CN(Cc4cccnc4)[C@H](c4ccccc4)C34CC2(c2ccccc2)C4)cn1` (some centres undefined): the call was inactive.
The result for `Cc1ccc(NC(=O)CCCc2nc3ccccc3s2)c(O)c1` reads “inactive”; that for `Cc1cnc(C(=O)OCC(=O)Nc2sc3c(c2C#N)CCC3)cn1`, “inactive”.
The result for `N#Cc1cn(CC(=O)N2CCCc3ccccc32)c2ccccc12` reads “inactive”; that for `COc1cc(S(=O)(=O)Nc2cc(C)cc(C)c2)ccc1F`, “inactive”.
The result for `COc1ccc(OC2OC3COC(c4ccco4)OC3C(O)C2NC(C)=O)cc1` (centres undefined) reads “inactive”.
Turning to `Cc1ccc(C(=O)CN2/C(=C(\O)c3ccccc3)C(=O)c3ccccc3S2(=O)=O)c(C)c1`, the result was inactive.
For the molecule `CC(=O)c1c(C)[nH]c(C(=O)Nc2ccccc2N2CCOCC2)c1C`, the outcome was inactive.
The result for `COc1cccc(C(=O)NCCS(=O)(=O)NCc2ccccn2)c1` reads “inactive”; that for `Clc1ccccc1-c1nn2c(-c3ccncc3)nnc2s1`, “inactive”.
The result for `O=C(O)CN1C(=O)CC(Cc2ccc(Cl)cc2)C1=O` (centres undefined) reads “inactive”; that for `Cc1c(N2C(=O)c3cccc4cccc(c34)C2=O)c(=O)n(-c2ccccc2)n1C`, “inactive”; that for `CCOC(=O)c1c2c3c(c(Cl)ccc3[nH]c1=O)C(=O)c1ccccc1-2`, “inactive”.
In the case of `CCOC(=O)c1ccccc1-n1nnnc1C`, the result was inactive.
Take `CCCCN1CC(COCc2ccccc2)Oc2cccc(N3CCCC3)c2S1(=O)=O` (centres undefined): the outcome was inactive.
The result for `CC(=O)Nc1cccc(Oc2nc(C(F)(F)F)nc3ccccc23)c1` reads “inactive”; that for `COc1ccc(NS(=O)(=O)c2cc(NC(=O)CCc3ccc(OC)c(OC)c3)ccc2N2CCOCC2)cc1`, “inactive”.
As for `O=C(CNC1CCCCC1)Nc1cc(S(=O)(=O)N2CCOCC2)ccc1Cl`, the molecule was called inactive.
The result for `O=C(CNC1CCCCCC1)Nc1ccccc1N1CCCCC1` reads “inactive”; that for `COC(c1ccccc1)c1nnc(CCC(=O)N(C)C(C2CC2)C2CC2)o1` (centres undefined), “inactive”.
The result for `CCOC(=O)C1(Cc2cccc(F)c2)CCN(C2CCOCC2)CC1` reads “inactive”; that for `C(=N\n1cncn1)/c1ccc(N2CCOCC2)cc1`, “inactive”; that for `COc1ccc(/C=N/Nc2ccccn2)cc1O`, “inactive”.
The result for `CC(NC(=O)c1ccc([N+](=O)[O-])cc1[N+](=O)[O-])c1ccc(-c2ccccc2)cc1` (centres undefined) reads “inactive”.
Regarding `CCOc1ccc(NC(=O)c2ccc(NC(=O)COC(=O)Cc3ccc(OC)cc3)cc2)cc1`, the outcome was inactive.
In the case of `Cc1ccc(-n2nnnc2SCC(=O)Nc2ccc3c(c2)OCCO3)cc1C`, the call was inactive.
Consider `COC(=O)c1ccc(OC(=O)c2nn(C)cc2Cl)c(OC)c1`, for which the molecule was classed as inactive.
In the case of `Cn1ncc(Cl)c1C(=O)NCc1ccc(Cl)cc1`, the outcome was inactive.
